Source: PubChem
This is a sample that favours compounds with a hit; in the whole collection about 12% have one here.
L major viab – Leishmania major promastigote growth inhibition | inhibition, % at 10 µM | AID 1063 | 200,000 compounds, 9% hits | Leishmania major promastigotes, resazurin fluorescence viability; in the data active = inhibition above about 50%;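 note: promastigotes grown with compound for 44 hours at 28 °C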
CHOP inh – inhibitors of CHOP induction in ER stress response | 220,000 compounds, 3.8% hits | inhibition, % at 10 µM | CHO-K1 CHOP-promoter luciferase, tunicamycin-induced, 15-18 h | AID 2732;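 active = compounds that reduced the stress-induced luciferase reporter signal by more than about 70% of percent inhibition, limit read from the data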;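 note: 0% = tunicamycin plus vehicle and 100% = wells without tunicamycin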
Arbovirus inh – blocks arbovirus infection; arbovirus infection cell-based antiviral screen; inhibition, % at 10 µM; 200,000 compounds, 0.37% hits; AID 1251; in the data active = inhibition above about 30%
WT yeast gro inh – growth inhibition of WT yeast, mitochondrial fusion screen; mitochondrial fusion phenotypic screen, WT strain; inhibition, % at 10 µM; 190,000 compounds, 2.1% hits; AID 1362; in the data active = inhibition above about 58%; tested in S. cerevisiae
* = called active by the depositor.

What do the screens show for `O=C(/C(=N/N=C/c1ccc(O)c(O)c1O)c1ccccc1)c1ccccc1`?
L major viab: -6.2; CHOP inh: 72.1*; Arbovirus inh: -24.1; WT yeast gro inh: 3.5

How did C=CCn1c(SCc2c(C)noc2C)nnc1C1COc2ccccc2O1 (configuration not stated) do in these assays?
L major viab: 21.2; CHOP inh: 36.0; Arbovirus inh: 71.0*; WT yeast gro inh: 28.1

Results for CCOC(=O)/C(=C\c1ccccc1)NC(=O)c1ccccc1 ?
CHOP inh: -20.2

Results for CC1Cc2ccccc2N1C(=O)Cn1c(=O)cc(O)c2ccccc21 (configuration not stated) ?
L major viab: -8.3; CHOP inh: 13.3; Arbovirus inh: -10.5; WT yeast gro inh: 96.8*

What do the screens show for `COc1cc(/C=C2/SC(=S)N(CC(=O)Nc3cccnc3)C2=O)cc(OC)c1OC`?
L major viab: -3.7; CHOP inh: -12.7; Arbovirus inh: 4.0; WT yeast gro inh: -3.7

Results for Cc1cc(=O)n2[nH]c(N)c(N=Nc3ccccc3)c2n1 ?
L major viab: 5.3; CHOP inh: 19.0; Arbovirus inh: -10.2; WT yeast gro inh: -10.1

What do the screens show for `CCCCCCCCNC(=O)/C(C#N)=C/c1ccc(SC)cc1`?
L major viab: 1.5; CHOP inh: 93.1*; Arbovirus inh: 4.3; WT yeast gro inh: -12.2

What do the screens show for `O=C(NC(Cc1c[nH]c2ccccc12)C(=O)Nc1ccc(F)c([N+](=O)[O-])c1)c1cccs1` (configuration not stated)?
L major viab: 64.8*; CHOP inh: 4.5; Arbovirus inh: -33.5; WT yeast gro inh: -9.9

What do the screens show for `COc1ccc(Nc2ccnc3ccccc23)cc1`?
L major viab: 100.6*; CHOP inh: 35.7; Arbovirus inh: 4.8; WT yeast gro inh: -1.0

Results for Brc1ccccc1OCCCN1CCOCC1 ?
L major viab: 71.9*; CHOP inh: -4.7; Arbovirus inh: -2.6; WT yeast gro inh: 3.0

What do the screens show for `COc1ccc(Nc2cc(=O)n(C3CCCCC3)c(=O)[nH]2)c(OC)c1`?
L major viab: 8.6; CHOP inh: 23.2; Arbovirus inh: 0.3; WT yeast gro inh: 14.9

How did CC(C(=O)O)n1c(-c2ccn[nH]2)n[nH]c1=S (configuration not stated) do in these assays?
CHOP inh: 10.7

How did O=C(NCCCN1CCOCC1)c1ccc(Sc2cccc(Cl)c2)c([N+](=O)[O-])c1 do in these assays?
L major viab: 31.3; CHOP inh: 44.0; Arbovirus inh: -23.5; WT yeast gro inh: 33.9

How did Nc1ccccc1SSc1ccccc1N do in these assays?
CHOP inh: -1.8

What do the screens show for `O=C(c1ccccc1)N1CCN(C(=S)NCCc2ccccc2)CC1`?
L major viab: 53.0*; CHOP inh: 26.0; Arbovirus inh: 3.2; WT yeast gro inh: -7.7

Results for COc1cc(Nc2nc(SCC#N)nc3ccccc23)cc(OC)c1OC ?
L major viab: 53.4*; CHOP inh: 6.1; Arbovirus inh: -2.0; WT yeast gro inh: -15.5

How did Cn1c(=O)cc(SCC(=O)NCCC2=CCCCC2)c2cc(Cl)ccc21 do in these assays?
L major viab: 2.2; CHOP inh: 93.1*; Arbovirus inh: 9.5; WT yeast gro inh: 8.6

How did COc1ccc(Nc2oc(-c3ccc(OC)cc3)nc2C#N)cc1 do in these assays?
CHOP inh: -11.8

What do the screens show for `CC(C)(C)c1cc(N)n2nc(C(C)(C)C)cc2n1`?
L major viab: 65.8*; CHOP inh: 0.6; Arbovirus inh: -2.9; WT yeast gro inh: 14.8

How did Cc1ccc2nc(-c3ccncc3)c(Nc3ccccc3)n2c1 do in these assays?
L major viab: 96.5*; CHOP inh: 2.1; Arbovirus inh: -1.6; WT yeast gro inh: 0.3

How did CCOC(=O)CSc1nc2ccc(Nc3nc(N4CCOCC4)nc(N4CCOCC4)n3)cc2s1 do in these assays?
L major viab: 19.9; CHOP inh: 59.0; Arbovirus inh: 1.0; WT yeast gro inh: -4.3

How did CC(C)NS(=O)(=O)c1ccc(NC(=S)NC(=O)c2ccc(-c3ccccc3)cc2)cc1 do in these assays?
L major viab: 93.3*; CHOP inh: 52.3; Arbovirus inh: -12.0; WT yeast gro inh: 1.0

What do the screens show for `Cc1cc(C(=O)O/N=C(\N)c2ccc(C(C)(C)C)cc2)no1`?
CHOP inh: -19.2
